Some test systems named below: DU-145 prostate; K-562 leukemia; MALME-3M melanoma; MDA-MB-231 breast; RXF 393 renal; SF-268 CNS; SF-295 CNS; SF-539 CNS; UACC-257 melanoma; M14 melanoma; HCT-15 colon; HT29 colon; SNB-75 CNS; SNB-19 CNS; U251 CNS; PC-3 prostate; SK-MEL-5 melanoma; UACC-62 melanoma; LOX IMVI melanoma; SK-MEL-28 melanoma.
What all share (assay): NCI-60 one-dose screen, 48 h (100 = growth as untreated, 0 = no growth, -100 = all killed)
What all share (conditions): 10 µM unless noted

About 83,000 compounds went through this panel and 20% of them were active in at least one assay; those are over-represented in the sample as a whole.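 A percent growth of 40 corresponds to 60% growth inhibition; 0 means no net growth; -100 means all cells died. Active threshold: below 10.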 Values without a mark were called inactive. Active and inactive are the calls of the source.

With `Fc1cc(F)cc(C(c2c[nH]c3ccccc23)c2c[nH]c3ccccc23)c1`, the growth with DU-145 prostate was 105%; with K-562 leukemia it was 118%; with MALME-3M melanoma, 130%; in the assay on MDA-MB-231 breast, 86.6%; with RXF 393 renal it was 115%; with SF-268 CNS, 97.6%. Besides, the growth with SF-295 CNS is 78.6%; with SF-539 CNS, 106%; in the assay with UACC-257 melanoma, 99.8%; in the assay with M14 melanoma, 98%; with HCT-15 colon, 79.5%; in the assay on HT29 colon, 99.1%. Moreover, the growth in the assay with SNB-75 CNS is 106%; in the assay on SNB-19 CNS, 104%; in the assay with U251 CNS, 101%; in the assay with PC-3 prostate it was 67.1%; in the assay on SK-MEL-5 melanoma, 88.2%; with UACC-62 melanoma, 84.9%. Also, the figures for the growth with LOX IMVI melanoma and in the assay with SK-MEL-28 melanoma were 83.5% and 101%, respectively.
As to `CCOC(=O)c1c(C)nc2c(c1N)CC(=O)N2Cc1cc(F)cc(Cl)c1`, the growth with DU-145 prostate is 94.5%; in the assay with K-562 leukemia, 95.2%; in the assay on MALME-3M melanoma, 108%; in the assay with MDA-MB-231 breast it was 87.5%; with RXF 393 renal, 92.4%; in the assay on SF-268 CNS it was 95.8%. Also, the growth with SF-295 CNS is 85.9%; in the assay on SF-539 CNS it was 94.2%; in the assay on UACC-257 melanoma, 82%; with M14 melanoma, 101%; in the assay with HCT-15 colon, 80.5%; with HT29 colon, 77.1%. The growth was 71.6% in the assay with SNB-75 CNS; 100% with SNB-19 CNS; 90.8% in the assay with U251 CNS; 77.9% in the assay with PC-3 prostate; 74.9% with SK-MEL-5 melanoma; 78% in the assay with UACC-62 melanoma. The growth in the assay on LOX IMVI melanoma was 96.5%; in the assay on SK-MEL-28 melanoma, 105%.
For the molecule `O=C(c1ccccc1)C1C(=O)N2C(=S)N(c3ccccc3)C(=O)C2C1c1ccc(Cl)cc1` (stereo not given), the growth with DU-145 prostate was 109%; in the assay with K-562 leukemia, 99.1%; in the assay with MALME-3M melanoma, 88.1%; in the assay with MDA-MB-231 breast, 90.4%; in the assay on RXF 393 renal it was 90.4%; in the assay with SF-268 CNS it was 97.5%. For the same molecule, the growth in the assay on SF-295 CNS is 94.2%; in the assay on SF-539 CNS, 98%; in the assay with UACC-257 melanoma, 101%; in the assay with M14 melanoma, 96.3%; in the assay on HCT-15 colon, 105%; in the assay on HT29 colon, 111%. Further, the growth in the assay with SNB-75 CNS is 96.5%; in the assay with SNB-19 CNS, 93.8%; in the assay on U251 CNS it was 98.4%; in the assay with PC-3 prostate it was 86.7%; in the assay with SK-MEL-5 melanoma, 91.6%; in the assay with UACC-62 melanoma, 88%. In addition, the growth in the assay on LOX IMVI melanoma is 90.2%; with SK-MEL-28 melanoma it was 93.8%.
In the case of `COc1ccc2cc(C(=O)c3coc4ccc(O)cc34)ccc2c1`, the growth in the assay with DU-145 prostate is 99.6%; in the assay on K-562 leukemia, 81.6%; in the assay on MALME-3M melanoma it was 92.1%; in the assay on MDA-MB-231 breast it was 95%; in the assay on RXF 393 renal it was 115%; in the assay with SF-268 CNS it was 90.1%. The growth with SF-295 CNS is 105%; with SF-539 CNS, 93.7%; in the assay on UACC-257 melanoma it was 103%; with M14 melanoma, 108%; in the assay with HCT-15 colon, 103%; with HT29 colon, 95.6%. For the same molecule, the growth was 101% in the assay on SNB-75 CNS; 104% in the assay on SNB-19 CNS; 103% with U251 CNS; 95.5% in the assay on PC-3 prostate; 99.5% in the assay on SK-MEL-5 melanoma; 98.7% in the assay on UACC-62 melanoma. Also, the growth in the assay with LOX IMVI melanoma is 97.4%; in the assay on SK-MEL-28 melanoma, 111%.
For the molecule `O=c1oc2ccc([N+](=O)[O-])cc2cc1Br`, the growth with DU-145 prostate was 109%; in the assay on K-562 leukemia, 102%; in the assay on MALME-3M melanoma it was 107%; with MDA-MB-231 breast, 109%; with RXF 393 renal, 108%; with SF-268 CNS, 103%. For the same molecule, the growth in the assay with SF-295 CNS was 98.8%; in the assay on SF-539 CNS, 82.2%; in the assay on UACC-257 melanoma, 104%; in the assay on M14 melanoma it was 104%; in the assay on HCT-15 colon it was 100%; in the assay on HT29 colon, 102%. Further, the growth is 86.6% with SNB-75 CNS; 108% in the assay with SNB-19 CNS; 101% with U251 CNS; 96.8% in the assay with PC-3 prostate; 102% in the assay on SK-MEL-5 melanoma; 101% with UACC-62 melanoma. Further, the values for the growth in the assay with LOX IMVI melanoma and with SK-MEL-28 melanoma were 97.2% and 107%, respectively.
`N=C(N)c1ccc(-c2ccc(-c3ccc(F)cc3)o2)o1`: the growth was 28.7% in the assay on DU-145 prostate; -28.5% (active) with K-562 leukemia; 41.6% with MALME-3M melanoma; 8.5% (active) with MDA-MB-231 breast; 39.6% in the assay with RXF 393 renal; 30% with SF-268 CNS. Besides, the growth in the assay on SF-295 CNS is 31.4%; with SF-539 CNS, 21.9%; in the assay with UACC-257 melanoma, 57.7%; in the assay on M14 melanoma, -54.1% (active); with HCT-15 colon, -0.304% (active); in the assay with HT29 colon, -20.3% (active). Also, the growth in the assay on SNB-75 CNS is 20%; with SNB-19 CNS, 26.7%; in the assay on U251 CNS, -11.7% (active); in the assay on PC-3 prostate, 19.3%; in the assay on SK-MEL-5 melanoma, 21.7%; with UACC-62 melanoma, 57.5%. Also, the growth with LOX IMVI melanoma was -61.6% (active); in the assay on SK-MEL-28 melanoma it was 65.1%.
Turning to `CC(C)(C)c1cc(-c2nc3ccc(N4CCN(S(C)(=O)=O)CC4)cc3[nH]2)cc(C(C)(C)C)c1O`, the growth is 99.1% in the assay on DU-145 prostate; 78.4% in the assay with K-562 leukemia; 82.4% with MALME-3M melanoma; 104% in the assay with MDA-MB-231 breast; 92.6% in the assay with RXF 393 renal; 93.1% with SF-268 CNS. The growth is 91.1% with SF-295 CNS; 86.5% in the assay with SF-539 CNS; 98.9% in the assay with UACC-257 melanoma; 98.3% in the assay with M14 melanoma; 69.2% in the assay with HCT-15 colon; 81% in the assay with HT29 colon. Besides, the growth with SNB-75 CNS is 73.8%; in the assay with SNB-19 CNS it was 104%; in the assay with U251 CNS it was 90.2%; in the assay on PC-3 prostate, 91.7%; in the assay with SK-MEL-5 melanoma, 95.7%; in the assay with UACC-62 melanoma, 94.5%. Besides, the growth with LOX IMVI melanoma is 91.8%; with SK-MEL-28 melanoma, 94.3%.
As to `COC(=O)c1c2c(c[n+]([O-])c1C)C(=O)C(NCc1ccccc1)=CC2=O`, the growth in the assay on DU-145 prostate was -87.1% (active); with K-562 leukemia, 1.41% (active); in the assay on MALME-3M melanoma, -93.4% (active); in the assay with MDA-MB-231 breast, -3.95% (active); in the assay with RXF 393 renal, -26% (active); in the assay with SF-268 CNS, -13.9% (active). The growth with SF-295 CNS was -45.3% (active); in the assay with SF-539 CNS, -71.7% (active); in the assay with UACC-257 melanoma it was -81.5% (active); in the assay with M14 melanoma it was -77.8% (active); in the assay on HCT-15 colon, -60.1% (active); in the assay with HT29 colon, -0.488% (active). In addition, the growth was -97.9% (active) in the assay with SNB-75 CNS; -23.8% (active) in the assay with SNB-19 CNS; -57.4% (active) in the assay on U251 CNS; -11.1% (active) with PC-3 prostate; -97% (active) in the assay with SK-MEL-5 melanoma; -78.5% (active) in the assay on UACC-62 melanoma. Also, the growth was -30.1% (active) with LOX IMVI melanoma and -29.3% (active) in the assay with SK-MEL-28 melanoma.

The values above are taken from PubChem BioAssay (NCI).
